TRHR ag – qHTS for Small Molecule Agonists and Allosteric Enhancers of Human TRH Receptor: Primary Screen for Agonists; TRHR cells, calcium flux fluo-8, FDSS agonist mode; activation, % at 2 µM; actives 0.18% (n = 360,000); AID 493084, 2011; further: 0% is about no effect
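TRHR-expressing cells loaded with fluo-8 calcium dye; 23 nL library compound pin-transferred, kinetic FDSS fluorescence (Ex 480/Em 530) recorded about 180 s for agonist-induced calcium release, before a 10 nM TRH EC20 addition for potentiator mode.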
TRHR PAM – qHTS for Small Molecule Agonists and Allosteric Enhancers of Human TRH Receptor: Primary Screen for Enhancers | TRHR cells, fluo-8 calcium fluorescence, EC20 TRH enhancement | Thyrotropin-releasing hormone receptor (Homo sapiens), P34981 | actives 0.66% (n = 360,000) | enhancement, % at 2 µM; in the data active means enhancement above about 30%; further: 0% is about no effect
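TRHR-expressing cells loaded with fluo-8 calcium dye were read kinetically (ex 480/em 530) during compound addition, then stimulated with an EC20 of TRH (10 nM final). Enhancement of the Gq-mediated intracellular calcium response was scored.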
LDHA inh – qHTS assay for inhibitors of human lactate dehydrogenase; AID 1347041, 2019; actives 0.15% (n = 480,000); purified LDHA, NADH/diaphorase-resazurin fluorescence; active compounds read low; activity change, % (values are at about 110 or 230 µM); L-lactate dehydrogenase A chain (Homo sapiens), P00338; in the data active means activity change below about -30%;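 further: plate controls were DMSO wells for no effect and wells without enzyme for full effect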
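Human LDH5 at 2 nM final in Tris HCl pH 7.4 with 0.06 mM NADH and 0.2 mM pyruvate, reacted 5 minutes at room temperature. Remaining NADH coupled via diaphorase/resazurin; resorufin fluorescence read at 0 and 20 minutes, normalized to enzyme-free and DMSO wells.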
D1 potentiator – Potentiators of Human D1 Dopamine Receptor: qHTS; HEK293 TREx D1 cells, calcium flux, dopamine EC20 potentiation; potentiation, % at 10 µM; D(1A) dopamine receptor (Homo sapiens), P21728; AID 504651, 2011; actives 0.036% (n = 360,000); in the data active means potentiation above about 30%; further: 0% is about no effect
Target sequence (P21728 whole entry, looked up): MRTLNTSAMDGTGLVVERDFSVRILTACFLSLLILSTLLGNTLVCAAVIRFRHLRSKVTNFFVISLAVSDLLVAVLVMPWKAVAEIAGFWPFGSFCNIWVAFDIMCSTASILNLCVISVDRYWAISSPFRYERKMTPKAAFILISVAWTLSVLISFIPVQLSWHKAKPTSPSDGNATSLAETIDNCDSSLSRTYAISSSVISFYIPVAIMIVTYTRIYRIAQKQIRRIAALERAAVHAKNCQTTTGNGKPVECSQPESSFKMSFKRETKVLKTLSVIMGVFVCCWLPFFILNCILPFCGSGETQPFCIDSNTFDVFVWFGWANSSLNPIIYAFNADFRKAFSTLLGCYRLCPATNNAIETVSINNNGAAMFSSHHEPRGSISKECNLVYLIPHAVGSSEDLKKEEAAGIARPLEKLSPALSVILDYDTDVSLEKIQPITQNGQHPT
D1 antag – Antagonist of Human D 1 Dopamine Receptor: qHTS | D(1A) dopamine receptor (Homo sapiens), P21728 | HEK293 TREx D1 cells, calcium flux, dopamine EC80; active compounds read low | activity change, negative = inhibition, % at 10 µM | actives 3.2% (n = 360,000); in the data active means activity change below about -30%; further: on the % scale 0 is the no-effect control and ±100 the full control effect
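After overnight tetracycline induction at 30 C, force-coupled D1 HEK293 cells took up a no-wash calcium dye at room temperature. Compounds were added and monitored 180 s, and the response to EC80 dopamine was then recorded.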
D1 ag – Allosteric Agonists of the Human D1 Dopamine Receptor: qHTS. D(1A) dopamine receptor (Homo sapiens), P21728. HEK293 T-REx D1 cells, calcium flux, agonist mode. activation, % at 2 µM. actives 1% (n = 360,000). AID 504660, 2011; further: 0% is about no effect
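Inducible HEK293 T-REx D1 cells, force-coupled to calcium signalling, were plated at 4000 cells/well with tetracycline and held overnight at 30 C. After no-wash calcium dye loading, compound-evoked calcium rise over 180 s flagged agonists.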
Active calls of the source: *; nt = no result given. An excerpt weighted towards active compounds, which were near 3.6% of everything screened. Unless noted, no stated cut-off is given here; in the data, active means activation above about 30%; inactive means the rest.

SMILES	TRHR ag	TRHR PAM	LDHA inh	D1 potentiator	D1 antag	D1 ag
CCOc1ccc(NC(=O)c2c(O)[nH]c(=O)[nH]c2=O)cc1	nt	nt	0	nt	nt	nt
CN1C(=O)C(=Cc2ccccc2OCc2ccc(Cl)cc2)C(=O)N(C)C1=O	0	19	-6	2	4	2
CCOC(=O)c1ccc(NC(=O)c2c(O)[nH]c(=O)[nH]c2=O)cc1	73*	13	-4	-5	-8	241*
COc1ccccc1N1C(=O)NC(=O)/C(=C/c2ccc3c(c2)Cc2ccccc2-3)C1=O	-1	2	-33*	1	-2	1
CC(Oc1ccc(Cl)cc1)C(=O)O (stereo unspecified)	nt	nt	0	nt	nt	nt
CCCC(=O)Nc1ccc(N2CCN(CC)CC2)c(Cl)c1	2	23	-3	-12	-41*	2
COc1ccc(C2NCc3ccc4c(c3-n3cccc32)OCO4)cc1O (stereo unspecified)	5	2	7	-3	-36*	55*
CNC(=O)c1cccn(Cc2cccc(C(F)(F)F)c2)c1=O	1	-1	-4	-4	-32*	2
N#Cc1ccc(NC(=O)CCC2CCCCC2)cc1Cl	nt	nt	13	nt	nt	nt
COc1ccc2c(c1OC)CN1CCc3cc4c(cc3C1C2)OCO4 (stereo unspecified)	1	-4	-5	-9	-80*	1
c1ccc(C(OCCN2CCN(c3ncccn3)CC2)c2ccccc2)cc1	nt	nt	-8	nt	nt	nt
CN1CCN(Cc2nc3ccccc3c(=O)[nH]2)CC1	0	-2	-2	0	0	0
O=C(c1ccc(N2CC3CC(C2)c2cccc(=O)n2C3)c([N+](=O)[O-])c1)N1CCCC1 (stereo unspecified)	1	6	4	-3	-35*	3
Cc1ccc2c(c1)[C@@H]1CN(C)CC[C@@H]1N2C(=O)Nc1cccc(C(F)(F)F)c1	2	3	1	-27	-52*	20
COc1cc2c(cc1OC)-c1c(OC)c(OC)cc3c1[C@H](C2)N(C)CC3	-1	-5	1	nt	nt	nt
CC(Cc1ccccc1Sc1ccc(O)cc1)N(C)C (stereo unspecified)	0	2	-4	-22	-48*	15
COc1ccc(-n2nc(C)c3c2NC(=O)CSC3c2cc(OC)c(O)c(OC)c2)cc1 (stereo unspecified)	nt	nt	-1	nt	nt	nt
Ic1ccc(CN2CCNCC2)cc1	nt	nt	1	nt	nt	nt
CN1CCN(c2nc(N)cc(=O)[nH]2)CC1	2	6	-6	1	-58*	2
CCC1CCC(NC2CCC(CC)CC2)CC1 (stereo unspecified)	nt	nt	-1	nt	nt	nt
Cc1nc2ccccc2c(=O)n1-c1ccc(C(=O)O)cc1	0	31*	-2	0	-17	4
CC(Nc1ccc([N+](=O)[O-])c2nonc12)c1ccc(Cl)cc1 (stereo unspecified)	nt	nt	-2	nt	nt	nt
O=S(=O)(Cc1ccc(F)cc1)C(c1ccc(F)cc1)c1ccc(F)cc1	nt	nt	5	nt	nt	nt
CCOC(=O)C1=C(N)Oc2c(c(=O)oc3ccccc23)C12C(=O)Nc1ccc(Br)cc12 (stereo unspecified)	nt	nt	17	nt	nt	nt
COc1ccc2ccccc2c1CNCCc1c[nH]c2ccccc12	nt	nt	6	nt	nt	nt
SMILES	TRHR ag	TRHR PAM	LDHA inh	D1 potentiator	D1 antag	D1 ag
COc1ccc(N2C(=O)CC(=O)NC2=O)cc1	0	4	-1	-6	-79*	1
CN1/C(=C\C=Nc2ccccc2)C(C)(C)c2ccccc21	1	-2	4	-3	-18	2
CCOc1ccc(-n2c(O)c(/C=C3\C=Nc4ccccc43)c(=O)[nH]c2=O)cc1	-1	-2	0	2	-5	32*
Oc1ccc(C2=CCN(CC(O)COc3ccc(F)cc3)CC2)cc1 (stereo unspecified)	nt	nt	12	nt	nt	nt
N#Cc1c(Cl)nc(NCCNc2ccccn2)c(Cl)c1Cl	nt	nt	1	nt	nt	nt
CC(N)Cc1ccccc1Sc1ccc(O)cc1 (stereo unspecified)	0	6	nt	-5	-3	19
CN(C)C(Cc1ccccc1)C(=O)c1ccccc1 (stereo unspecified)	-3	-7	-1	-4	1	0
CN1C[C@H](CNC(=O)OCc2ccccc2)C[C@@H]2c3cccc4c3c(cn4C)C[C@H]21	11	7	1	-4	-87*	37*
COc1ccc(CCNCc2c(OC)ccc3ccccc23)cc1	-1	8	-15	-6	0	73*
COC(=O)CSC1=NN1c1cc(C)nc(N)n1	-3	-5	-1	6	-33*	0
CN1C[C@H](CO)C[C@@H]2c3cccc4[nH]cc(c34)C[C@H]21	0	1	-1	-7	-42*	1
COc1ccc2[nH]cc(CCN)c2c1	0	31*	4	-4	0	0
COc1ccc(C)cc1CCNCc1ccc(C)s1	nt	nt	-4	nt	nt	nt
CN1CCN(Cc2ccccc2Sc2ccccc2)CC1	-1	10	-3	-6	2	53*
O=[N+]([O-])c1cc(O)c(O)c([N+](=O)[O-])c1	0	-1	-1	-2	-41*	-1
CC1=CC(=O)OC2CC3OC4C[C@@H](C)C5OC6CC7O[C@]8(C)C/C=C\C9OC%10CC%11OC(CC(C)C%12OCCO%12)CC(O)[C@]%11(C)OC%10CC9OC8C[C@]7(C)O[C@]6(C)CCC5OC4C[C@]3(C)OC12 (stereo partly specified)	nt	nt	6	nt	nt	nt
Cc1ccc2c(c1)C1CN(C)CCC1N2C(=O)Nc1cccc(C(F)(F)F)c1 (stereo unspecified)	2	9	0	-4	nt	23
Cc1nonc1OCCNCCNc1ccc([N+](=O)[O-])c2cccnc12	0	-12	5	0	-35*	6
CCCOC(=O)C1=C(C)N[C@]2(C)C[C@H]1c1ccccc1O2	nt	nt	4	nt	nt	nt
CCOc1cc(C)cc2oc(=O)c3c(c12)CCCC3	-1	-3	-10	3	2	2
